Assay outcomes deposited in PubChem by National Center for Advancing Translational Sciences (NCATS).
The entries come from a sample that favours hits as a whole.
nsP2pro primary = CHIKV nsP2 protease inhibition, primary qHTS; Q8JUX6; FRET peptide cleavage, nsP2pro, fluorescence 1 h; Potency, µM (top dose mostly 24.9 µM), hits mostly inhibitors; 31,000 compounds, 1.1% hits; AID 1964107; further: nearly all actives have a fitted effect of over 60% in size
Target sequence (Q8JUX6 whole entry, looked up): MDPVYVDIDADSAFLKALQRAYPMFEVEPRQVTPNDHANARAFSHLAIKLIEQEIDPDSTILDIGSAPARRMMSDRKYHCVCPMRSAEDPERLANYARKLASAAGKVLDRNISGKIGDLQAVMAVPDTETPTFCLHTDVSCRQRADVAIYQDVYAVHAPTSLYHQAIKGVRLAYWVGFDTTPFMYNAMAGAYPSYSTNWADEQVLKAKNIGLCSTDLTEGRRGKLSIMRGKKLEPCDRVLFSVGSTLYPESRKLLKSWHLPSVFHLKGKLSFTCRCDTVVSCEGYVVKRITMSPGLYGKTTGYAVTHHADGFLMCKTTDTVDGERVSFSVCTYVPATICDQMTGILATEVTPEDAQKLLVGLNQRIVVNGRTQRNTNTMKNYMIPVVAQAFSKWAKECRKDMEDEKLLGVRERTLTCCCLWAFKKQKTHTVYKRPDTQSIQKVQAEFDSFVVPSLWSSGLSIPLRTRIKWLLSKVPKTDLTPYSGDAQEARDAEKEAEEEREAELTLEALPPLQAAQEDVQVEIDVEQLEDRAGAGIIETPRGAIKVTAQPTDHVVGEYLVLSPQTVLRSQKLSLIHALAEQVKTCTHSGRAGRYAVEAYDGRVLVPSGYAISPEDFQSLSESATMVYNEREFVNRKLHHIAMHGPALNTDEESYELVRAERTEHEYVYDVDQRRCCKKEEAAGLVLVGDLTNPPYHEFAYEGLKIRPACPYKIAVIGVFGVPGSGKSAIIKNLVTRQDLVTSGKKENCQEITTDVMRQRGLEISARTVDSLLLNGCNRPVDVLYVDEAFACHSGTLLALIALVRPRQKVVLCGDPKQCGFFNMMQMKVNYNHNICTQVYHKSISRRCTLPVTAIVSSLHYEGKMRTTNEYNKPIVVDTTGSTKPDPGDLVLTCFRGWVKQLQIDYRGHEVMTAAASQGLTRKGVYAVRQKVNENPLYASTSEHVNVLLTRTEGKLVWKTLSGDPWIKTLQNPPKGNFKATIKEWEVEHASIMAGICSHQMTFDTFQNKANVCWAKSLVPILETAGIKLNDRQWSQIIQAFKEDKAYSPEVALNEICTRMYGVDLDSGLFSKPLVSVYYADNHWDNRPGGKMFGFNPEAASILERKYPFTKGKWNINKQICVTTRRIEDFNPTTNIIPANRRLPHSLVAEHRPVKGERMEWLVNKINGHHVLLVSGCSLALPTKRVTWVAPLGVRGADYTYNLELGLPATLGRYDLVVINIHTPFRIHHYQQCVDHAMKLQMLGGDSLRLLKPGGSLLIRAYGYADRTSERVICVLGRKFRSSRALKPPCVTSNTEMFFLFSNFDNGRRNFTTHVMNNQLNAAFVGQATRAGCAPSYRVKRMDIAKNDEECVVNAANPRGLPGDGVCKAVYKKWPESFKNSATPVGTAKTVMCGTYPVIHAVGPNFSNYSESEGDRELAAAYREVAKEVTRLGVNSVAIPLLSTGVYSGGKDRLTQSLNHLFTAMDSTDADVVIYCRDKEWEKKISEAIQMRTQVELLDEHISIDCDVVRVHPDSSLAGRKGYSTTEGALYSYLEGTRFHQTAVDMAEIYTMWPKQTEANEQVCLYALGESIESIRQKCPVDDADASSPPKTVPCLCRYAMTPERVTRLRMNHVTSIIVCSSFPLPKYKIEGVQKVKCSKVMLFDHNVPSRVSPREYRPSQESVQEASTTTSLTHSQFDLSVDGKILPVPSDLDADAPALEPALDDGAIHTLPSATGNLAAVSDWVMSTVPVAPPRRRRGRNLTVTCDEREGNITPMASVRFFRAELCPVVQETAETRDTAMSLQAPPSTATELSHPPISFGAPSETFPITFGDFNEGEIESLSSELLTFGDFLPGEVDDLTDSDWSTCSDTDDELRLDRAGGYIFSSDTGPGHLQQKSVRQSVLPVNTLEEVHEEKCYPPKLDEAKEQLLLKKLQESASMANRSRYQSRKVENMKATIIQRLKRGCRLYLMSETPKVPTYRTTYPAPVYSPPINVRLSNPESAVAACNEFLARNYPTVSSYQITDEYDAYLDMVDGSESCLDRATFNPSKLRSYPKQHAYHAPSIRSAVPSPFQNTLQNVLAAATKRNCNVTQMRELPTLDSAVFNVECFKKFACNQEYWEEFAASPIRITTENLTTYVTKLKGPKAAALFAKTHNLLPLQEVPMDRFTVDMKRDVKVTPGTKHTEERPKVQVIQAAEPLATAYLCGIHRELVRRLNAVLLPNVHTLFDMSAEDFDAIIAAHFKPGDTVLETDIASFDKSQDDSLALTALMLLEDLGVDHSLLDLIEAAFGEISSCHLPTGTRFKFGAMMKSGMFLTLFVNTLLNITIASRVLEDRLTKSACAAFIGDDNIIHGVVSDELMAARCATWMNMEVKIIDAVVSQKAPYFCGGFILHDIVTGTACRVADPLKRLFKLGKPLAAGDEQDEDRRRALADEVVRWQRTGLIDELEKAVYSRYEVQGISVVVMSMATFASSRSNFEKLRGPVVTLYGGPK
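Recombinant nsP2pro (150 nM) was preincubated with compound 15 min at room temperature in 10 mM Tris-HCl pH 8.0, 0.01% Tween 20. Peptide 2 FRET substrate (2.5 uM) was then added and fluorescence read after 1 h. Seven-point series, up to 25 uM.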
nsP2 cell sec = cell-based CHIKV nsP2 protease inhibition, secondary | cell-based CHIKV nsP2 protease reporter assay | shares compounds with nsP2pro primary | 450 compounds, 10% hits | Potency, µM (titrated, usually from 51.1 µM), most hits filed as inhibitors | AID 1964100; further: nearly all actives have a fitted effect of over 70% in size
CHIKV NSP2 FL = selectivity test for CHIKV nsP2 protease inhibitors: full-length NSP2. shares compounds with nsP2pro primary. Full-length CHIKV NSP2 protease enzymatic counterscreen. Potency, µM (highest dose often 50.7 µM), usual class: inhibitors. 410 compounds, 39% hits. AID 1964101; further: nearly all actives have a fitted effect of over 65% in size
Furin counterscr = human furin inhibition, counterscreen for nsP2pro inhibitors; Recombinant human furin enzymatic counterscreen, fluorogenic substrate; 410 compounds, 6% hits; shares compounds with nsP2pro primary; AID 1964102; Potency, µM (top dose mostly 50.6 µM), actives largely listed as inhibitors
nsP2 NS23 pep = blocks CHIKV nsP2 protease cleavage of endogenous NS2/3 peptide; shares compounds with nsP2pro primary; Purified CHIKV nsP2 protease, endogenous NS2/3 peptide cleavage; Potency, µM (series often up to 51 µM), usual class: inhibitors; 410 compounds, 34% hits; further: nearly all actives have a fitted effect of over 55% in size
Papain counter = inhibits papain in a CHIKV nsP2 protease selectivity counterscreen; shares compounds with nsP2pro primary; purified papain protease activity, enzymatic inhibition; Potency, µM (top dose mostly 51 µM), actives largely listed as inhibitors; 410 compounds, 5% hits; AID 1964104
nsP2pro confirm = CHIKV nsP2 protease inhibition, confirmatory qHTS. shares compounds with nsP2pro primary. CHIKV nsP2 protease enzymatic activity, qHTS. Potency, µM (top dose mostly 25.5 µM), usual class: inhibitors. 410 compounds, 43% hits; further: nearly all actives have a fitted effect of over 75% in size
HCV NS3 counter = inhibits HCV NS3/4A protease in an nsP2pro selectivity counterscreen; AID 1964106; shares compounds with nsP2pro primary; HCV NS3/4A protease biochemical counterscreen; Potency, µM (doses to about 50.9 µM), hits mostly inhibitors; 410 compounds, 20% hits; further: nearly all actives have a fitted effect of over 55% in size
Hits are given with their value; 0 = inactive; ? = inconclusive; ! = not active in a repeat. The call rests on the fitted dose curve.

SMILES	nsP2pro primary	others
O=C(O/N=C1\c2ccccc2-c2nc3ccccc3nc21)c1ccco1	?	nsP2 cell sec=0;CHIKV NSP2 FL=3.7µM;Furin counterscr=0;nsP2 NS23 pep=?;Papain counter=2.6µM;nsP2pro confirm=3.2µM;HCV NS3 counter=0
Cc1cc(C)cc(NC(=O)CSc2nc3sc4c(c3c(=O)[nH]2)CCCC4)c1	0
Cc1ccc(S(=O)(=O)Nc2cnccc2C(=O)Nc2nc(C(=O)O)cs2)cc1	0
Cc1cn([C@H]2C[C@H](N[S+](=O)([O-])c3ccc4c(c3)OCCO4)[C@@H](CO)O2)c(=O)[nH]c1=O	0
COc1ccccc1N1CCN(C(c2ccc(Cl)cc2)c2nnc(-c3cccc(F)c3)o2)CC1 (configuration not stated)	0
CC[C@@H]1[C@@H]2CN(C(=O)[C@H](C(C)(C)C)NC(=O)O[C@@H]3C[C@H]3CCCCC(F)(F)c3nc4ccc(OC)cc4nc3O2)[C@@H]1C(=O)N[C@]1(C(=O)NS(=O)(=O)C2(C)CC2)C[C@H]1C(F)F	0
FC(F)(F)c1cccc(N2CCN(C(=S)Nc3ccccn3)CC2)c1	0
O=C(Nc1cccc(-c2ccc(N3CCOCC3)nn2)c1)Nc1ccc(F)cc1F	0
Cc1cc(C)n2ncc(C(=O)NC3CCC(C(C)(C)C)CC3)c2n1 (configuration not stated)	0
COc1c(O)cc2oc(-c3ccccc3)cc(=O)c2c1O	0
CC(NC(CCc1ccccc1)C(=O)O)C(=O)N1C(=O)N(C)CC1C(=O)O (configuration not stated)	?	nsP2 cell sec=0;CHIKV NSP2 FL=15µM;Furin counterscr=0;nsP2 NS23 pep=0;Papain counter=0;nsP2pro confirm=?;HCV NS3 counter=0
CCCNC(=O)[C@@H]1Cc2cn(Cc3nccn3C)c3cccc(c23)[C@H](CC(C)C)N1	0
O=C(c1ccco1)N1CCN(C(=O)c2cnn(-c3cccc(F)c3)c2C2CCNCC2)CC1	0
Cc1ccc(S(=O)(=O)Nc2ccccc2C(=O)Nc2nccs2)cc1	0
CNC(=O)c1ccccc1Oc1nc(Nc2cc(OC)c(OC)c(OC)c2)ncc1Br	0
Cc1ncc(CNC(=O)N(CCCl)N=O)c(N)n1	0
Cc1ccc(C)c(NC(=O)Cn2c(=O)ccc3cc(S(=O)(=O)N4CCCC4)ccc32)c1	0
Cc1cc(C)nc(NC(=S)N2CCN(c3ccccc3C#N)CC2)c1	0
COc1ccc(-c2ccc3nc(-c4cc(C)ccc4F)oc3c2)c(OC)c1OC	0
CC[C@H](C)/C=C(C)/C=C/C1=CC2=CC(=O)[C@]3(C)OC(=O)[C@@H](C(C)=O)[C@@H]3C2=CO1	?	nsP2 cell sec=0;CHIKV NSP2 FL=?;Furin counterscr=0;nsP2 NS23 pep=?;Papain counter=0;nsP2pro confirm=?;HCV NS3 counter=0
CCOC(=O)c1c(NC(=O)c2nc(SCC)ncc2Cl)sc(C(C)=O)c1C	0
COc1ccc(CN2CCCC3(C2)CN(C)C(=O)O3)cc1C(=O)O (configuration not stated)	0
O=C1CCCC2=C1C(c1ccncc1Br)N=C(Nc1nc3ccccc3o1)N2 (configuration not stated)	0
O=C(NC1CCCc2c1cnn2-c1ccc(F)cc1F)c1ccc(C(=O)c2ccccc2)cc1 (configuration not stated)	0
Cc1ccc(OCCn2c(CCNC(=O)c3cc(N)ccc3N)nc3ccccc32)cc1	0
SMILES	nsP2pro primary	others
O=C(NC1CCCc2c1cnn2-c1ccc(F)cc1F)c1ccccn1 (configuration not stated)	7.9µM!	nsP2 cell sec=0;CHIKV NSP2 FL=0;Furin counterscr=0;nsP2 NS23 pep=0;Papain counter=0;nsP2pro confirm=0;HCV NS3 counter=0
CCCCN1C[C@H](O)[C@@H](O)[C@H](O)[C@H]1CO	0
Cc1ccc(OCCn2c(CCNC(=O)N3CCCCC3)nc3ccccc32)cc1	0
Fc1cc(Nc2nc(-c3ccncc3)nc3ccccc23)ccc1-c1cccc(C(F)(F)F)c1	0
COc1ccc(NC(=O)CN2C(=O)N/C(=C\c3cccn3-c3ccc(C(=O)NC#N)cc3)C2=O)cc1	0
FC(F)(F)c1cccc(N2CCN(C(=S)Nc3nccc4cccnc34)CC2)c1	0
COc1ccc(N2CCN(C(=O)c3cc4c(s3)CN(C3CCCC3)C4)CC2)cc1	0
